Source: PubChem BioAssay (Tox21)
Records with an inconclusive call do not appear. Active and inactive are the calls of the source. Unless noted, calls follow the shape of the full dose curve.

Key:
[1] = Nuclear factor erythroid 2-related factor 2/antioxidant responsive element (Nrf2/ARE) small molecule agonists: qHTS cell viability counter screen in human keratinocytes (AID 1919968; active = well fitted curve in the direction sought with a large enough effect in the repeat runs; an effect the other way counts as inactive or inconclusive; also: nearly all actives have a fitted effect of over 55% in size)
In short: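 Parallel cytotoxicity read: KeratinoSens HaCaT cells, compound treatment 23 h, viability by CellTiter-Fluor fluorescence 1 h post-reagent.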

[2] = Nuclear factor erythroid 2-related factor 2/antioxidant responsive element (Nrf2/ARE) small molecule agonists: luciferase reporter gene qHTS assay in human keratinocytes (AID 1919969); also: nearly all actives have a fitted effect of over 35% in size; also: potency is read from the fitted curve at half-maximal effect
[3] = biological target: Gonadotropin-releasing hormone receptor (Homo sapiens) (UniProt P30968); test: Human gonadotropin-releasing hormone receptor (GnRHR) small molecule agonists, calcium flux assay in GnRHR-HEK293 cells (AID 1920063); also: nearly all actives have a fitted effect of over 35% in size
In short: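 Calcium flux, agonist mode, human GnRHR stably integrated in HEK293; dye 1 h at 37 C before compound; Ex/Em=480/540 kinetic read, 3 min; 15 concentrations, triplicate.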

[4] = biological target: KiSS-1 receptor (Homo sapiens) (UniProt Q969F8); test: Human kisspeptin (KISS1R) small molecule agonists, calcium flux assay in KISS1R-HEK293 cells (AID 1920064; active = well fitted curve in the direction sought with a large enough effect in the repeat runs; an effect the other way counts as inactive or inconclusive)
In short: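 Triplicate 15-concentration series were applied to dye-loaded human KISS1R HEK293 cells, and agonist-evoked calcium fluorescence was captured for 3 min.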

[5] = G protein-coupled receptor (GPCR) small molecule agonists, calcium flux assay: HEK293 wild type cell line counter screen (AID 1920065)
In short: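 Non-specific calcium responders were flagged by adding DMSO-dissolved compounds to dye-loaded cells and reading 480/540 nm fluorescence each second for 3 min; ATP served as positive control.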

[6] = p53 small molecule agonists, cell-based qHTS assay with human liver microsomes (AID 1963577);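 also: p53 response element beta-lactamase reporter cells with liver microsomes plus NADPH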
In short: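 Reporter activation was measured by LiveBLAzer fluorescence intensity in p53RE-bla cells, which had been exposed to compounds for 16 h at 37 C alongside 0.5 mg/mL human liver microsomes and 0.5 mg/mL NADPH (final concentrations).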

[7] = p53 small molecule agonists, cell-based qHTS assay with rat liver microsomes (AID 1963578)
In short: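 Compound in DMSO added to p53RE-bla cells 5 h post-plating; rat microsomes/NADPH 0.5 mg/mL final; 16 h, 37 C; LiveBLAzer 2 h RT.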

[8] = p53 small molecule agonists, cell-based qHTS assay with human liver microsomes: qHTS cell viability counter screen (AID 1963579); also: nearly all actives have a fitted effect of over 45% in size
In short: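 HLM-supplemented (0.5 mg/mL final) and NADPH-supplemented (0.5 mg/mL final) p53RE-bla cultures, 4,000 cells per well, were dosed with compounds in DMSO for 16 h at 37 C; luminescent ATP detection (CellTiter-Glo, 30 min, room temperature) quantified surviving cells.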

[9] = p53 small molecule agonists, cell-based qHTS assay: qHTS cell viability counter screen (AID 1963581); also: nearly all actives have a fitted effect of over 45% in size
In short: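 Multiplexed with the reporter read, a CellTiter-Glo step (30 min, room temperature) gauges ATP-based viability of HCT-116 p53RE-bla cells after 16 h compound incubation at 37 C.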

[10] = p53 small molecule agonists, cell-based qHTS assay (AID 1963582; active = well fitted activation curve with a large enough effect in the signal ratio in the repeat runs, not every such curve was filed as active; the % refers to the signal ratio)
In short: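 Beta-lactamase reporter cells (p53RE-bla) treated with compounds for 16 h at 37 C; FRET substrate, 2 h, room temperature; fluorescence intensity.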

[11] = biological target: 5-hydroxytryptamine receptor 2A (Homo sapiens) (UniProt P28223); test: 5-hydroxytryptamine receptor 2A (HTR2A) small molecule antagonists, cell-based qHTS assay (AID 1963586); also: nearly all actives have a fitted effect of over 45% in size
In short: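 CHO cells stably expressing human HTR2A were plated for 18 h at 37 C, then loaded with calcium dye for 1 h. Compounds were preincubated 5 min at room temperature before DOI (4 nM solution) was added. Kinetic fluorescence was read for 3 min.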

[12] = biological target: 5-hydroxytryptamine receptor 2A (Homo sapiens) (UniProt P28223); test: 5-hydroxytryptamine receptor 2A (HTR2A) small molecule agonists, cell-based qHTS assay (AID 1963587); also: nearly all actives have a fitted effect of over 30% in size
In short: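 Kinetic calcium-flux fluorescence (2 min, 1 sec intervals) after compound addition in agonist mode. HTR2A-CHO cells were cultured 18 h, then dye-loaded 1 h at 37 C.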

[13] = biological target: Muscarinic acetylcholine receptor M1 (Homo sapiens) (UniProt P11229); test: Cholinergic receptor muscarinic 1 (CHRM1) small molecule antagonists, cell-based qHTS assay (AID 1963588); also: nearly all actives have a fitted effect of over 40% in size
In short: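 Compounds were tested at 15 concentrations in three independent runs. Dye-loaded CHRM1-CHO cells were exposed 5 min at room temperature before stimulation by acetylcholine added at 50nM. Intracellular calcium was read kinetically on FDSS for 3 min.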

[14] = biological target: Muscarinic acetylcholine receptor M1 (Homo sapiens) (UniProt P11229); test: Cholinergic receptor muscarinic 1 (CHRM1) small molecule agonists, cell-based qHTS assay (AID 1963589); also: nearly all actives have a fitted effect of over 35% in size
In short: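 qHTS, 15-point titration, 3 independent runs: compounds pin-transferred onto dye-loaded CHRM1-CHO cells (human M1), calcium fluorescence followed every second to detect agonism.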

[15] = cAMP Responsive Elements (CRE) small molecule agonists, cell-based qHTS assay (AID 1963590)
In short: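 Quantitative HTS for CRE agonists: HEK 293T CRE-bla cells, overnight plating, 3 h compound incubation at 37 C/5% CO2, then 2 h room-temperature LiveBLAzer B/G FRET substrate loading.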

[16] = cAMP Responsive Elements (CRE) small molecule antagonists, cell-based qHTS assay (AID 1963591; active = well fitted inhibition curve with a large enough effect in the signal ratio in the repeat runs, not every such curve was filed as active; the % refers to the signal ratio)
In short: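 Fluorescence intensity from cleaved LiveBLAzer B/G substrate (2 h, room temperature) quantified CRE-bla activity in HEK 293T cells exposed 3 h to compound with 0.25 uM final NKH477.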

[17] = biological target: Beta-2 adrenergic receptor (Homo sapiens) (UniProt P07550); test: Adrenergic beta2 receptor (ADRB2) small molecule antagonists, cell-based qHTS assay (AID 1963592); also: series mostly up to about 92 µM; nearly all actives have a fitted effect of over 50% in size
In short: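 Assay format: CHO-ADRB2 cells, 18-20hr seeding at 37C/5% CO2, then compound plus 1nM isoproterenol agonist mix for 0.5hr RT. Homogeneous time-resolved fluorescence cAMP detection after 1hr, expressed as 665/615 nm ratio.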

[18] = biological target: D(2) dopamine receptor (Homo sapiens) (UniProt P14416); test: Dopamine D2 receptor (DRD2) small molecule agonists, cell-based qHTS assay (AID 1963594); also: nearly all actives have a fitted effect of over 35% in size
In short: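 cAMP accumulation in DRD2-HEK293 cells measured by HTRF after 1 h detection; compounds added 10 min before NKH477 (200nM […]) forskolin-analogue stimulation, 30 min at room temperature, with Ro20-1724 present at 0.1 mM final.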

[19] = biological target: D(2) dopamine receptor (Homo sapiens) (UniProt P14416); test: Dopamine D2 receptor (DRD2) small molecule antagonists, cell-based qHTS assay (AID 1963595; active = well fitted inhibition curve with a large enough effect in the signal ratio in the repeat runs, with a control signal flat; the % refers to the signal ratio)
In short: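 Antagonist mode in DRD2-HEK293 cells: after compound addition with 0.1 mM Ro20-1724, cells received quinpirole (12 nM) and NKH477 (200 nM) for 30 min at room temperature; HTRF cAMP read after 1 h detection.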

[20] = biological target: Beta-2 adrenergic receptor (Homo sapiens) (UniProt P07550); test: Adrenergic beta2 receptor (ADRB2) small molecule agonists, cell-based qHTS assay (AID 1963593);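 also: CHO cells stably overexpressing human ADRB2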
In short: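 CHO cells stably over-expressing ADRB2 were plated overnight at 37C, then dosed with compounds plus a stimulation mix containing 100uM IBMX and 25uM Ro-20-1724 for 0.5hr at room temperature. cAMP was measured by HTRF competition, 1hr.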
% is scaled to controls: 0 for no effect and ±100 for the full control effect.

Chain of Muscarinic acetylcholine receptor M1 (Homo sapiens) (P11229 whole entry, looked up): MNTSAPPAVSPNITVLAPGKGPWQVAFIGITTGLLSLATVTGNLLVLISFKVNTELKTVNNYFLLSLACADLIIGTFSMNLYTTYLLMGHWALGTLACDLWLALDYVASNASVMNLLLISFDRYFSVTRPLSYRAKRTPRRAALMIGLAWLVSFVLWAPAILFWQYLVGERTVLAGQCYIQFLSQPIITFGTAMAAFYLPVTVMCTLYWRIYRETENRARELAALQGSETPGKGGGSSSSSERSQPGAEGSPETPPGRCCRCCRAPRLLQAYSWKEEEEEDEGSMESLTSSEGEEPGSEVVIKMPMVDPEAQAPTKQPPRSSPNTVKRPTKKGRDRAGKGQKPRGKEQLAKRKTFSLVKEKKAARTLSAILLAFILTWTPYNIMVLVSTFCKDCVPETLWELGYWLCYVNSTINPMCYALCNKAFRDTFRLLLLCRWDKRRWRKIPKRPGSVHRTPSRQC
Chain of KiSS-1 receptor (Homo sapiens) (Q969F8 whole entry, looked up): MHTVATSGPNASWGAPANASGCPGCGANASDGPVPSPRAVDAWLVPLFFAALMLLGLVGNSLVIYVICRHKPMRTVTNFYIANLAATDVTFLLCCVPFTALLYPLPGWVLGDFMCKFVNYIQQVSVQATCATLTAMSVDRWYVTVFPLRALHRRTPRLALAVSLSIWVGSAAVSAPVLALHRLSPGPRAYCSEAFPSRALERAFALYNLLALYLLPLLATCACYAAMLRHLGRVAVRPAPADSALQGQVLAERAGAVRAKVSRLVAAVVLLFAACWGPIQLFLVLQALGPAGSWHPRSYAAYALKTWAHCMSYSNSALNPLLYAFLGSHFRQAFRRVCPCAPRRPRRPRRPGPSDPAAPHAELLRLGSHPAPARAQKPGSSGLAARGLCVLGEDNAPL
Chain of Beta-2 adrenergic receptor (Homo sapiens) (P07550 whole entry, looked up): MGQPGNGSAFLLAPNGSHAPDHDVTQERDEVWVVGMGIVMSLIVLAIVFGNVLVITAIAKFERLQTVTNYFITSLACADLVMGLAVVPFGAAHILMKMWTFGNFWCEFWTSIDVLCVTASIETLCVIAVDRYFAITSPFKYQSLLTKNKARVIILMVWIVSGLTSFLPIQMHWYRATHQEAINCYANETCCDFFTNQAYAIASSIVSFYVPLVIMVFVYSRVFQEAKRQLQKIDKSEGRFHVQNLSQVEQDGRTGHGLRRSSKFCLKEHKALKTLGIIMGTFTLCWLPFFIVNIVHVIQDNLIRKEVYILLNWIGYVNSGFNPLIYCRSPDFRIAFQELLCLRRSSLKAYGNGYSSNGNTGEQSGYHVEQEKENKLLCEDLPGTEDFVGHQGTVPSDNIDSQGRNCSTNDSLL
Chain of Gonadotropin-releasing hormone receptor (Homo sapiens) (P30968 whole entry, looked up): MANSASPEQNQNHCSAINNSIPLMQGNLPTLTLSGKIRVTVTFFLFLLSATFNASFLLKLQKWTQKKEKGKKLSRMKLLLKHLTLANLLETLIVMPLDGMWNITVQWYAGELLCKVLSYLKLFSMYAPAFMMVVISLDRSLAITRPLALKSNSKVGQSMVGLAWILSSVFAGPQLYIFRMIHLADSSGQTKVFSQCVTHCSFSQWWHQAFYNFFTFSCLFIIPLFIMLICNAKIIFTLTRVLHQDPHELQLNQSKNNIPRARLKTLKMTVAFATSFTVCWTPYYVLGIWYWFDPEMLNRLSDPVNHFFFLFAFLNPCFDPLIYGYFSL
Chain of D(2) dopamine receptor (Homo sapiens) (P14416 whole entry, looked up): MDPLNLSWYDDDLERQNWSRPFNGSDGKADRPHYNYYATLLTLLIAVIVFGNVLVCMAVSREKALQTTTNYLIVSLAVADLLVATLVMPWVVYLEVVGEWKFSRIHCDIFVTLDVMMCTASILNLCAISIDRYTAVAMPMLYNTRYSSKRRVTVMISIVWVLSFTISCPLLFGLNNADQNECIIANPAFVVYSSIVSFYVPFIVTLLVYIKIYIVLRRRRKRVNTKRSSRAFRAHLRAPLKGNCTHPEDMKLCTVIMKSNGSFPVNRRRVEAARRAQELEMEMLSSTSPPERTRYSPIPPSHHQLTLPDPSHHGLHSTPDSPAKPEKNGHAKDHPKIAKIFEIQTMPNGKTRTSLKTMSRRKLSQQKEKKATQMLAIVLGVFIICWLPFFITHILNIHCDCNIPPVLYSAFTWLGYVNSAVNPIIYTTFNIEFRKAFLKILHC
Chain of 5-hydroxytryptamine receptor 2A (Homo sapiens) (P28223 whole entry, looked up): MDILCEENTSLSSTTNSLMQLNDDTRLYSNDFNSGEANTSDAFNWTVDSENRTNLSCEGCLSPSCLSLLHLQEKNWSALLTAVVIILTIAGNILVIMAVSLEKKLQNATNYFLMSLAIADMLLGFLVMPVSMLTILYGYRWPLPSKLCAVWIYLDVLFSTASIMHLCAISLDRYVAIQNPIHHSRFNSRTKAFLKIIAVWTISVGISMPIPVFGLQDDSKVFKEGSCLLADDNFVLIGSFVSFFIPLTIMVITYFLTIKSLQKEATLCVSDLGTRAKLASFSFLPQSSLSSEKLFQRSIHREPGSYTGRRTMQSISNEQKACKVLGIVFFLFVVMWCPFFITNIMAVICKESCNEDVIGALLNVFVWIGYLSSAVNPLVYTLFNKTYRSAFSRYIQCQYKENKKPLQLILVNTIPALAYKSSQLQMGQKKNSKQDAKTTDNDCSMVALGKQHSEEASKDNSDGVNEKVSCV

CCOC(C)=O
inactive: Potency [1] | Potency [2] | Potency [3] | outcome [4] | outcome [5] | Potency [6] | Potency [7] | Potency [8] | Potency [9] | Potency [10] | Potency [11] | Potency [12] | Potency [13] | Potency [14] | Potency [15] | Potency [16] | Potency [17] | Potency [18] | Potency [19]

C=CCCCCCCCCC(=O)OCC
inactive: Potency [1] | Potency [2] | Potency [3] | outcome [4] | outcome [5] | Potency [6] | Potency [7] | Potency [8] | Potency [9] | Potency [10] | Potency [11] | Potency [12] | Potency [13] | Potency [14] | Potency [15] | Potency [16] | Potency [17] | Potency [18] | Potency [19]

Cc1ccc(/C=N/n2c(-c3ccccc3)csc2=S)cc1
inactive: Potency [1] | Potency [2] | Potency [3] | outcome [4] | outcome [5] | Potency [6] | Potency [7] | Potency [8] | Potency [9] | Potency [10] | Potency [11] | Potency [12] | Potency [14] | Potency [15] | Potency [16] | Potency [17] | Potency [18] | Potency [19]

[Cl][Sc]([Cl])[Cl]
inactive: Potency [1] | Potency [2] | Potency [3] | outcome [4] | outcome [5] | Potency [6] | Potency [7] | Potency [8] | Potency [9] | Potency [10] | Potency [11] | Potency [12] | Potency [13] | Potency [14] | Potency [15] | Potency [16] | Potency [17] | Potency [19]

Clc1ccnc(Cl)n1
active: Potency [2] 69.6 µM
inactive: Potency [1] | Potency [3] | outcome [4] | outcome [5] | Potency [6] | Potency [7] | Potency [8] | Potency [9] | Potency [10] | Potency [11] | Potency [12] | Potency [13] | Potency [15] | Potency [16] | Potency [17] | Potency [18] | Potency [19]

CCOc1nc(F)cc2nc(S(=O)(=O)Nc3c(Cl)cccc3C(=O)OC)nn12
inactive: Potency [1] | Potency [2] | Potency [3] | outcome [4] | outcome [5] | Potency [6] | Potency [7] | Potency [8] | Potency [9] | Potency [10] | Potency [11] | Potency [12] | Potency [13] | Potency [14] | Potency [16] | Potency [17] | Potency [18] | Potency [19]

CC1=CC(O)CC(C)(C)C1 (stereo unspecified)
inactive: Potency [1] | Potency [2] | Potency [3] | outcome [4] | outcome [5] | Potency [6] | Potency [7] | Potency [8] | Potency [9] | Potency [10] | Potency [11] | Potency [12] | Potency [13] | Potency [14] | Potency [15] | Potency [16] | Potency [17] | Potency [20] | Potency [18] | Potency [19]

CCCCCCCC(=O)OCC
inactive: Potency [1] | Potency [2] | Potency [3] | outcome [4] | outcome [5] | Potency [6] | Potency [7] | Potency [8] | Potency [9] | Potency [10] | Potency [11] | Potency [12] | Potency [13] | Potency [14] | Potency [15] | Potency [16] | Potency [17] | Potency [18] | Potency [19]

O=C=NCc1cccc(CN=C=O)c1
inactive: activity change, negative = cytotoxicity [1] 3.98% [at 19 µM] | activity, positive = activation [2] -9.19% [at 19 µM] | activity change [3] -0.327% [at 11.8 µM, stronger effect = higher value] | activation [4] 0.462% [at 15.8 µM] | activation [5] 0.869% [at 11.8 µM] | activation [6] -0.418% [at 13.5 µM] | activation [7] 0.266% [at 13.6 µM] | activity change, negative = cytotoxicity [8] 2.85% [at 13.5 µM] | activity change, negative = cytotoxicity [9] 8.14% [at 13.5 µM] | activation [10] -3.35% [at 13.5 µM] | activity, negative = inhibition [11] 11.7% [at 12.7 µM] | activation [12] 3.99% [at 15.9 µM] | activity, negative = inhibition [13] -10.9% [at 12.6 µM] | activity change, negative = inhibition [16] 0.972% [at 18.9 µM] | activity change, negative = inhibition [17] -5.04% [at 19 µM] | Potency [20] | activation [18] -2% [at 19 µM] | activity change, negative = inhibition [19] 2.32% [at 18.9 µM]

O=C1c2ccccc2C(=O)C1c1nc2ccccc2c(Br)c1O
active: Potency [2] 24.3 µM
inactive: Potency [1] | Potency [3] | outcome [4] | outcome [5] | Potency [6] | Potency [7] | Potency [8] | Potency [9] | Potency [10] | Potency [11] | Potency [12] | Potency [13] | Potency [14] | Potency [17] | Potency [20] | Potency [18] | Potency [19]

OCCN1CN(CCO)CN(CCO)C1
inactive: Potency [1] | Potency [2] | Potency [3] | outcome [4] | outcome [5] | Potency [6] | Potency [7] | Potency [8] | Potency [9] | Potency [10] | Potency [11] | Potency [12] | Potency [13] | Potency [14] | Potency [15] | Potency [17] | Potency [18] | Potency [19]

COc1cc(C)ccc1C(C)C
inactive: Potency [1] | Potency [2] | Potency [3] | outcome [4] | outcome [5] | Potency [6] | Potency [7] | Potency [8] | Potency [9] | Potency [10] | Potency [11] | Potency [12] | Potency [14] | Potency [15] | Potency [16] | Potency [17] | Potency [20] | Potency [18] | Potency [19]

Cc1ccc(N(CCO)CCO)cc1
inactive: Potency [1] | Potency [2] | Potency [3] | outcome [4] | outcome [5] | Potency [6] | Potency [7] | Potency [8] | Potency [9] | Potency [10] | Potency [11] | Potency [12] | Potency [13] | Potency [14] | Potency [15] | Potency [16] | Potency [17] | Potency [18] | Potency [19]
